# Source: the supplement of paper PMC4466140
# Key:
# Experiment in all cases: SPOT peptide array binding signal intensity (averaged, normalized) (arbitrary units (background-subtracted, floor 0; scale differs between SH3 domains)); higher = stronger binding of the SH3 domain to the peptide
# AgAbp1 = molecular target: AgAbp1
# How it was run: (§1)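 Peptides were synthetic 15-mers on cellulose membranes, with every cysteine replaced by serine. They were incubated overnight at 4°C with GST-SH3 domains from four yeast species at 10 μg/ml in TBS-based blocking buffer. Binding signal, the replicate-averaged normalized and background-subtracted spot intensity, is in arbitrary units that differ between domains.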
# AgBbc1 = molecular target: AgBbc1
# How it was run: as §1
# AgBem1-D1 = molecular target: AgBem1-D1
# How it was run: as §1
# AgBzz1-D1 = molecular target: AgBzz1-D1
# How it was run: as §1
# AgBzz1-D2 = molecular target: AgBzz1-D2
# How it was run: as §1
# AgCyk3 = molecular target: AgCyk3
# How it was run: as §1
# AgFus1 = molecular target: AgFus1
# How it was run: as §1
# AgHof1 = molecular target: AgHof1
# How it was run: as §1
# AgHse1 = molecular target: AgHse1
# How it was run: as §1
# AgLsb1 = molecular target: AgLsb1
# How it was run: as §1
# AgLsb4 = molecular target: AgLsb4
# How it was run: as §1
# AgMyo5 = molecular target: AgMyo5
# How it was run: as §1
# AgNbp2 = molecular target: AgNbp2
# How it was run: as §1
# AgRvs167 = molecular target: AgRvs167
# How it was run: as §1
# AgSho1 = molecular target: AgSho1
# How it was run: as §1
# AgSla1-D1-D2 = molecular target: AgSla1-D1-D2
# How it was run: as §1
# AgSla1-D3 = molecular target: AgSla1-D3
# How it was run: as §1
# CaAbp1-D1 = molecular target: CaAbp1-D1
# How it was run: as §1
# CaAbp1-D2 = molecular target: CaAbp1-D2
# How it was run: as §1
# CaBbc1 = molecular target: CaBbc1
# How it was run: as §1
# CaBem1-D1 = molecular target: CaBem1-D1
# How it was run: as §1
# CaBzz1-D1 = molecular target: CaBzz1-D1
# How it was run: as §1
# CaBzz1-D2 = molecular target: CaBzz1-D2
# How it was run: as §1
# CaCyk3 = molecular target: CaCyk3
# How it was run: as §1
# CaFus1 = molecular target: CaFus1
# How it was run: as §1
# CaHof1 = molecular target: CaHof1
# How it was run: as §1
# CaHse1 = molecular target: CaHse1
# How it was run: as §1
# CaLsb1 = molecular target: CaLsb1
# How it was run: as §1
# CaLsb4 = molecular target: CaLsb4
# How it was run: as §1
# CaMyo5 = molecular target: CaMyo5
# How it was run: as §1
# CaNbp2 = molecular target: CaNbp2
# How it was run: as §1
# CaRvs167 = molecular target: CaRvs167
# How it was run: as §1
# CaRvs167-3 = molecular target: CaRvs167-3
# How it was run: as §1
# CaSho1 = molecular target: CaSho1
# How it was run: as §1
# CaSla1-D1-D2 = molecular target: CaSla1-D1-D2
# How it was run: as §1
# CaSla1-D3 = molecular target: CaSla1-D3
# How it was run: as §1
# ScAbp1 = molecular target: ScAbp1
# How it was run: as §1
# ScBbc1 = molecular target: ScBbc1
# How it was run: as §1
# ScBem1-D1 = molecular target: ScBem1-D1
# How it was run: as §1
# ScBzz1-D1 = molecular target: ScBzz1-D1
# How it was run: as §1
# ScBzz1-D2 = molecular target: ScBzz1-D2
# How it was run: as §1
# ScCyk3 = molecular target: ScCyk3
# How it was run: as §1
# ScFus1 = molecular target: ScFus1
# How it was run: as §1
# ScHof1 = molecular target: ScHof1
# How it was run: as §1
# ScHse1 = molecular target: ScHse1
# How it was run: as §1
# ScLsb1 = molecular target: ScLsb1
# How it was run: as §1
# ScLsb2 = molecular target: ScLsb2
# How it was run: as §1
# ScLsb3 = molecular target: ScLsb3
# How it was run: as §1
# ScLsb4 = molecular target: ScLsb4
# How it was run: as §1
# ScMyo3 = molecular target: ScMyo3
# How it was run: as §1
# ScMyo5 = molecular target: ScMyo5
# How it was run: as §1
# ScNbp2 = molecular target: ScNbp2
# How it was run: as §1
# ScPex13 = molecular target: ScPex13
# How it was run: as §1
# ScRvs167 = molecular target: ScRvs167
# How it was run: as §1
# ScSho1 = molecular target: ScSho1
# How it was run: as §1
# ScSla1-D1-D2 = molecular target: ScSla1-D1-D2
# How it was run: as §1
# ScSla1-D3 = molecular target: ScSla1-D3
# How it was run: as §1
# SpAbp1-D1 = molecular target: SpAbp1-D1
# How it was run: as §1
# SpBbc1 = molecular target: SpBbc1
# How it was run: as §1
# SpBzz1-D1 = molecular target: SpBzz1-D1
# How it was run: as §1
# SpBzz1-D2 = molecular target: SpBzz1-D2
# How it was run: as §1
# SpCyk3 = molecular target: SpCyk3
# How it was run: as §1
# SpHof1 = molecular target: SpHof1
# How it was run: as §1
# SpHof1-2 = molecular target: SpHof1-2
# How it was run: as §1
# SpHof1-3 = molecular target: SpHof1-3
# How it was run: as §1
# SpHse1 = molecular target: SpHse1
# How it was run: as §1
# SpLsb1 = molecular target: SpLsb1
# How it was run: as §1
# SpLsb4 = molecular target: SpLsb4
# How it was run: as §1
# SpMyo1 = molecular target: SpMyo1
# How it was run: as §1
# SpNbp2 = molecular target: SpNbp2
# How it was run: as §1
# SpPex13 = molecular target: SpPex13
# How it was run: as §1
# SpRvs167 = molecular target: SpRvs167
# How it was run: as §1
# SpSla1-D1-D2 = molecular target: SpSla1-D1-D2
# How it was run: as §1
# SpSla1-D3 = molecular target: SpSla1-D3
# How it was run: as §1
binder,measurement,setting,value
LKQRFFLMFPKSIIW,SPOT peptide array binding signal intensity,AgAbp1,4
same,SPOT peptide array binding signal intensity,AgBbc1,6
same,SPOT peptide array binding signal intensity,AgBem1-D1,102
same,SPOT peptide array binding signal intensity,AgBzz1-D1,49.5
same,SPOT peptide array binding signal intensity,AgBzz1-D2,44
same,SPOT peptide array binding signal intensity,AgCyk3,1.5
same,SPOT peptide array binding signal intensity,AgFus1,742
same,SPOT peptide array binding signal intensity,AgHof1,81.5
same,SPOT peptide array binding signal intensity,AgHse1,1020
same,SPOT peptide array binding signal intensity,AgLsb1,0.5
same,SPOT peptide array binding signal intensity,AgLsb4,42.5
same,SPOT peptide array binding signal intensity,AgMyo5,0.5
same,SPOT peptide array binding signal intensity,AgNbp2,146
same,SPOT peptide array binding signal intensity,AgRvs167,3.67
same,SPOT peptide array binding signal intensity,AgSho1,102
same,SPOT peptide array binding signal intensity,AgSla1-D1-D2,141
same,SPOT peptide array binding signal intensity,AgSla1-D3,21
same,SPOT peptide array binding signal intensity,CaAbp1-D1,295
same,SPOT peptide array binding signal intensity,CaAbp1-D2,65.5
same,SPOT peptide array binding signal intensity,CaBbc1,17.8
same,SPOT peptide array binding signal intensity,CaBem1-D1,33.5
same,SPOT peptide array binding signal intensity,CaBzz1-D1,104
same,SPOT peptide array binding signal intensity,CaBzz1-D2,48.5
same,SPOT peptide array binding signal intensity,CaCyk3,5
same,SPOT peptide array binding signal intensity,CaFus1,4200
same,SPOT peptide array binding signal intensity,CaHof1,0.5
same,SPOT peptide array binding signal intensity,CaHse1,121
same,SPOT peptide array binding signal intensity,CaLsb1,1.5
same,SPOT peptide array binding signal intensity,CaLsb4,42
same,SPOT peptide array binding signal intensity,CaMyo5,35
same,SPOT peptide array binding signal intensity,CaNbp2,676
same,SPOT peptide array binding signal intensity,CaRvs167,89.2
same,SPOT peptide array binding signal intensity,CaRvs167-3,520
same,SPOT peptide array binding signal intensity,CaSho1,484
same,SPOT peptide array binding signal intensity,CaSla1-D1-D2,84.5
same,SPOT peptide array binding signal intensity,CaSla1-D3,257
same,SPOT peptide array binding signal intensity,ScAbp1,48
same,SPOT peptide array binding signal intensity,ScBbc1,4.5
same,SPOT peptide array binding signal intensity,ScBem1-D1,69
same,SPOT peptide array binding signal intensity,ScBzz1-D1,42
same,SPOT peptide array binding signal intensity,ScBzz1-D2,150
same,SPOT peptide array binding signal intensity,ScCyk3,124
same,SPOT peptide array binding signal intensity,ScFus1,819
same,SPOT peptide array binding signal intensity,ScHof1,1.5
same,SPOT peptide array binding signal intensity,ScHse1,1580
same,SPOT peptide array binding signal intensity,ScLsb1,1
same,SPOT peptide array binding signal intensity,ScLsb2,≤ 0
same,SPOT peptide array binding signal intensity,ScLsb3,33
same,SPOT peptide array binding signal intensity,ScLsb4,14.5
same,SPOT peptide array binding signal intensity,ScMyo3,≤ 0
same,SPOT peptide array binding signal intensity,ScMyo5,4
same,SPOT peptide array binding signal intensity,ScNbp2,252
same,SPOT peptide array binding signal intensity,ScPex13,15.5
same,SPOT peptide array binding signal intensity,ScRvs167,14.5
same,SPOT peptide array binding signal intensity,ScSho1,1060
same,SPOT peptide array binding signal intensity,ScSla1-D1-D2,91.5
same,SPOT peptide array binding signal intensity,ScSla1-D3,132
same,SPOT peptide array binding signal intensity,SpAbp1-D1,69
same,SPOT peptide array binding signal intensity,SpBbc1,≤ 0
same,SPOT peptide array binding signal intensity,SpBzz1-D1,103
same,SPOT peptide array binding signal intensity,SpBzz1-D2,0.5
same,SPOT peptide array binding signal intensity,SpCyk3,9
same,SPOT peptide array binding signal intensity,SpHof1,236
same,SPOT peptide array binding signal intensity,SpHof1-2,36.5
same,SPOT peptide array binding signal intensity,SpHof1-3,748
same,SPOT peptide array binding signal intensity,SpHse1,972
same,SPOT peptide array binding signal intensity,SpLsb1,≤ 0
same,SPOT peptide array binding signal intensity,SpLsb4,38.5
same,SPOT peptide array binding signal intensity,SpMyo1,3.5
same,SPOT peptide array binding signal intensity,SpNbp2,515
same,SPOT peptide array binding signal intensity,SpPex13,86
same,SPOT peptide array binding signal intensity,SpRvs167,14.3
same,SPOT peptide array binding signal intensity,SpSla1-D1-D2,≤ 0
same,SPOT peptide array binding signal intensity,SpSla1-D3,39
LTRRFPFLFPFDTRM,SPOT peptide array binding signal intensity,SpBzz1-D2,≤ 0
same,SPOT peptide array binding signal intensity,SpCyk3,11.5
same,SPOT peptide array binding signal intensity,SpHof1,72.5
same,SPOT peptide array binding signal intensity,SpHof1-2,11.5
same,SPOT peptide array binding signal intensity,SpHof1-3,1320
same,SPOT peptide array binding signal intensity,SpHse1,1740
same,SPOT peptide array binding signal intensity,SpLsb1,≤ 0
same,SPOT peptide array binding signal intensity,SpLsb4,≤ 0
same,SPOT peptide array binding signal intensity,SpMyo1,7
same,SPOT peptide array binding signal intensity,SpNbp2,69
same,SPOT peptide array binding signal intensity,SpPex13,14
same,SPOT peptide array binding signal intensity,SpRvs167,2.17
same,SPOT peptide array binding signal intensity,SpSla1-D1-D2,2.5
same,SPOT peptide array binding signal intensity,SpSla1-D3,5
